Marburg entry inh: Marburg virus entry inhibition | Marburg virus pseudotyped entry inhibition, cell reporter | Potency, µM (series often up to 37.8 µM), for the others: at the highest dose activity change, negative = inhibition, hits mostly inhibitors | hit rate 1.8% among 300,000; calls by dose curve; tested in HEK293 cells; also: potency is read from the fitted curve at half-maximal effect; % is scaled to controls: 0 for no effect and ±100 for the full control effect
Shiga inhibitor: inhibitors of Shiga toxin in Vero cells | AID 2315 | inhibition, % at 38.7 µM | Vero cells, Shiga toxin protein synthesis inhibition reporter | hit rate 9.2% among 290,000; in the data active = inhibition mostly above about 28%, no sharp cut-off; inactive = mostly below about 43%; also: 0% is about no effect
CHX counter: counter-screen for Shiga toxin inhibitors: cycloheximide protein synthesis inhibition. cell reporter, cycloheximide protein synthesis inhibition counterscreen. max response, %. hit rate 12% among 300,000; in the data active = max response mostly above about 13%, no sharp cut-off; inactive = mostly below about 14%; also: read at 38.3 µM for the half of the compounds with a filed dose; 0% is about no effect
FMDV inh: antivirals against foot and mouth disease virus | FMDV antiviral cell-based qHTS | Potency, µM (top dose mostly 57.9 µM), without a hit: at the highest dose activity change, negative = inhibition, usual class: inhibitors | hit rate 1.2% among 410,000 | AID 1159524; calls by dose curve; tested in HEK293T cells; also: read-out not given here; potency is read from the fitted curve at half-maximal effect; % is scaled to controls: 0 for no effect and ±100 for the full control effect; nearly all actives have a fitted effect of over 45% in size
Lassa entry inh: inhibitors of Lassa virus binding or cell entry; Potency, µM (doses to about 37.9 µM), without a hit: at the top dose activity change, negative = inhibition, most hits filed as inhibitors; hit rate 1.2% among 300,000; AID 540256; Lassa virus pseudotype entry inhibition, cell reporter; calls by dose curve; tested in HEK293 cells; also: potency is read from the fitted curve at half-maximal effect; % is scaled to controls: 0 for no effect and ±100 for the full control effect; nearly all actives have a fitted effect of over 50% in size
HCV inhibitor: HCV inhibition; Huh7.5.1 HCVcc-Cre infection, luciferase reporter, 44 h; Potency, µM (top dose mostly 41.8 µM), for the others: at the highest dose activity change, negative = inhibition, usual class: inhibitors; hit rate 3.4% among 340,000; AID 651820; active = well fitted inhibition curve with a large enough effect; inconclusive = small, poorly fitted or top-dose-only effect, or another doubt; inactive = no such curve, though single readings can be large or run the other way; also: potency is read from the fitted curve at half-maximal effect; % is scaled to controls: 0 for no effect and ±100 for the full control effect
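Reporter virus HCVcc-Cre (~0.5 moi) infects cells exposed to compound; seeding density 1,000 cells/well with 4 h settling beforehand. Luminescence, 15 sec read, taken 44 h post-infection following a 15 min RT substrate incubation.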
* = called active by the depositor; ? = inconclusive; nt = no result given; + = active, no number; [ ] = another dose, or the depositor's remark. A selection: hits, their analogues and other compounds. The true share with any hit is near 13%.

SMILES | Marburg entry inh | Shiga inhibitor | CHX counter | FMDV inh | Lassa entry inh | HCV inhibitor
CN1C(=O)CSc2ccc(NC(=O)Nc3ccccn3)cc21 | ? | 39.4 | 50.4* | 41.5% | ? | -18.5%
COc1ccccc1C(=O)Nc1nsc(-c2ccccc2)n1 | nt | 78.9* | 49.2* | 42.7% | nt | 5.7%
Cc1ccc(S(=O)(=O)Nc2nnc(CC(C)(C)C)s2)cc1 | nt | 1.5 | -0.9 | 70.2% | nt | 9.1%
CC1S/C(=N/N=C2CCC(C(C)(C)C)CC2)NC1=O (centres undefined) | 7.0% | 24.6 | 25.9* | 18.9% | 8.2% | 9.5%
O=C(Nc1nnc(Cc2ccccc2)s1)c1ccco1 | 18.4% | 61.9 | 18.1 | 11.2% | ? | -14.2%
Cc1ccc2c(c1)/C(=C/c1ccc(F)cc1)C(=O)N2 | nt | -7.9 | 2.1 | ? | nt | 11.2µM*
Cc1ccc(CSc2nc3ccncc3[nH]2)cc1 | nt | -3.5 | 15.2 | 10µM* | nt | -6.8%
CC[C@]12c3[nH]c4ccccc4c3CCN1C(=O)C(CC(=O)NCC13CC4CC(CC(C4)C1)C3)C[C@@H]2C(=O)N1CCN(C(=O)C2CC2)CC1 (some centres undefined) | nt | nt | nt | ? | nt | 22.4µM*
CC1(C)CC(=O)C2=C(C1)NC(=O)NC2c1ccc(Cl)cc1 (centres undefined) | -16.3%[46.1 µM] | -2.1 | -1.9 | -8.5% | -23.2%[46.1 µM] | 19.8%
COc1ccccc1OCCCn1cc(C#N)c2ccccc21 | ? | 33.9* | 26.7* | -23.5% | 11.0% | ?
O=C(O)CCn1ncc2ccccc2c1=O | -0.9%[46.1 µM] | 8.8 | -2.9 | 3.6% | 10.4% | -3.6%
CN1CCN(c2ccc(NC(=O)N3CCc4ccccc43)cc2)CC1 | ? | 20.4 | 17.5* | 17.8µM* | -31.0%[46.1 µM] | 7.7%
CC(=O)N1CCN(c2ccc(NC(=O)c3cccc(Cl)c3Cl)cc2)CC1 | ? | -0.9 | -1.8 | -8.7% | 17.6%[46.1 µM] | -15.6%
CCOc1cc(/C=C2\C(=O)ON=C2c2ccccc2)ccc1OC | nt | 18.9 | -4.8 | 35.5µM* | nt | 12.6%
COc1ccc(NC(=O)c2cc(-c3ccc(C)o3)nc3ccccc23)cc1OC | ? | 79.6* | 37.6* | -11.6% | -5.8% | ?
Cc1c(C(=O)NCc2ccc(Cl)cc2)oc2ccc3c(c12)C(=O)CC(C)(C)O3 | ? | nt | nt | 30.8% | nt | nt
Cc1ccc(C)c(-n2c(-c3ccc(Br)cc3)csc2=NC(=O)c2ccccc2F)c1 | 1.26µM* | -10.6 | -1.5 | -22.5% | ? | 3.16µM*
O=Cc1ccccc1OCCOc1ccccc1C=O | -25.7% | 52.2* | 34.4* | nt | ? | ?
O=C1OCc2nc3cc4c(cc3c(-c3ccc(F)cc3)c21)OCO4 | nt | -2.6 | -7.4 | -11.5% | nt | -1.7%
O=C(N1CCOCC1)N1CCN(c2nc(-c3ccccc3)cs2)CC1 | -12.7% | 60.0 | 30.3* | 0.5% | 4.9% | -15.1%
CNC(=O)CCc1nc(-c2ccc(C(C)(C)C)cc2)no1 | 0.891µM* | 57.3 | 41.2* | 6.3% | ? | -10.8%
CNc1oc(/C=C/c2cccc(OC)c2)nc1C#N | nt | 99.0* | 34.8* | 32.6% | nt | 17.2%
Cc1nc2c(=O)[nH]c3ccccc3c2o1 | 16.3%[46.1 µM] | -10.1 | -1.3 | -8.3% | -2.9% | 3.5%
O=C(COC(=O)Cn1cnc2ccccc2c1=O)Nc1ccccc1OC(F)F | -13.9%[46.1 µM] | nt | nt | -12.0% | -2.2%[46.1 µM] | 5.3%
COc1cccc(-c2cn3nc(C)c(C)nc3n2)c1 | ? | 167.2* | 41.3* | -0.8% | ? | -12.9%
SMILES | Marburg entry inh | Shiga inhibitor | CHX counter | FMDV inh | Lassa entry inh | HCV inhibitor
CCOc1ccc(C(=O)Nc2cccc(NC(=O)c3cccs3)c2)cc1[N+](=O)[O-] | -35.4% | -2.6 | 7.9 | -8.6% | -22.6% | ?
O=c1cc(-c2cccc(F)c2)oc2ccccc12 | 13.8%[46.1 µM] | nt | nt | 21.2% | 3.9%[46.1 µM] | ?
COc1cc(Br)cc(/C=N/N(CCO)C2=NS(=O)(=O)c3ccccc32)c1OC | 3.98µM* | 12.7 | -4.8 | ? | -27.9%[46.1 µM] | ?
CCc1ccc(C(=O)NC(=S)Nc2ccc3c(c2)OCCO3)cc1 | -26.8% | 71.8* | 41.3* | -1.7% | ? | ?
CCCC1c2ccc(C)n2CCN1C(=O)Nc1ccccc1Cl (centres undefined) | 15.3% | 73.6* | 26.2* | 0.0% | 18.6% | 2.7%
CC1CCCN(CCCNC(=O)Cn2ncc3c([nH]c4ccccc43)c2=O)C1 (centres undefined) | nt | nt | nt | -17.1% | 16.2%[46.1 µM] | nt
N#C/C(=C/c1ccc([N+](=O)[O-])cc1)C(=O)Nc1ccccc1O | ? | 74.3* | 62.4* | -10.5% | 13.5% | 4.2%
CC(=O)Nc1ccc(SC[C@H](CC(C)C)N2CCN(CCc3ccccc3)CCC2=O)cc1 | nt | -5.4 | -1.2 | -7.5% | nt | 7.4%
CCCNC(=O)C1(C)CCCN(C(=O)c2c(C)noc2C)C1 (centres undefined) | nt | nt | nt | 1.5% | nt | nt
Cc1ccc(N(C(C)C(=O)N2CCOCC2)S(C)(=O)=O)cc1C (centres undefined) | -8.5%[46.1 µM] | -9.1 | -3.6 | -8.5% | 21.3%[46.1 µM] | 12.0%
CC1(C(=O)OCC(=O)NC(=O)NCc2ccccc2)CC1(Cl)Cl (centres undefined) | 3.3%[46.1 µM] | -1.6 | 11.2 | -7.1% | ? | 4.1%
COc1ccc(/C=C2\SC(=S)N(CCCC(=O)N3CCN(C)CC3)C2=O)cc1 | ? | -2.8 | 0.5 | 5.3% | ? | 15.6%
Cc1ccc(NC(=O)/C=C/c2ccc([N+](=O)[O-])s2)cc1 | 14.1µM* | + | 25.6* | 0.0% | 10µM* | ?
O=S(=O)(Nc1ccc2nc(C(F)(F)F)[nH]c2c1)c1ccccc1 | -27.9% | -15.0 | -1.4 | nt | ? | ?
CCc1ccccc1NC(=O)N1CCc2ccccc2C1 | nt | 12.8 | 14.7 | 15.2% | nt | -8.5%
Cc1ccc(OCc2nnc(NC(=O)c3ccco3)s2)cc1 | 9.2% | -19.5 | -2.4 | -4.0% | 8.9% | 11.1%
O=C(CNCCc1ccc(Cl)cc1)Nc1ccc(C(=O)N2CCCCC2)cc1 | 11.2µM* | -12.7 | -3.6 | -15.6% | ? | 11.1%
CCOc1ccc(Nc2oc(/C=C/c3ccc(OC)c(OC)c3)nc2C#N)cc1 | 1.8%[46.1 µM] | nt | nt | -11.6% | -1.3%[46.1 µM] | nt
CCOc1ccc2c(c1)C(C)=CC(C)(C)N2S(=O)(=O)c1ccc(C)cc1 | 2.82µM* | -25.0 | -3.8 | -10.2% | ? | -18.7%
CCn1c(CNC(=O)c2ccccc2Cl)cc2ccccc21 | nt | 24.6 | 14.2 | 15.4% | nt | -24.0%
C[C@@H](CO)NC(=O)c1ccc2c3n(nc2c1)-c1ccc(Cl)cc1CO3 | nt | 54.8* | 32.9* | 13.3% | nt | -24.0%
COc1ccc(NC(=O)c2ccco2)c(OC)c1 | 14.1% | 74.2* | 41.8* | 29.5% | ? | -16.5%
COC(=O)c1cc2occc2n1Cc1ccc(Cl)cc1 | -5.7% | 6.0 | -2.4 | -13.2% | ? | 8.8%
CC(C)(C)c1ccc(S(=O)(=O)N2CCN(CC(O)COCC3CCCO3)CC2)cc1 (centres undefined) | nt | nt | nt | 2.2% | nt | 15.3%
Cc1ccc(SC[C@H](CC(C)C)N2CCN(CCc3ccccc3)CCC2=O)cc1 | nt | 42.8* | 52.2* | 12.5% | nt | ?

Screening data from PubChem BioAssay.
